TGFb inhibitor = TGF-b pathway inhibition | HepG2 CAGA-GFP TGF-b/SMAD3 reporter, GFP fluorescence, 18 h; TGF-beta stimulated, 500 pg/mL final | Potency, µM (titrated, usually from 46.1 µM), without a hit: top-dose activity, negative = inhibition, hits mostly inhibitors | hit rate 1.2% among 410,000; further: on the % scale 0 is the no-effect control and ±100 the full control effect; nearly all actives have a fitted effect of over 65% in size
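Cell-based qHTS in HEPG2 carrying a CAGA-GFP Smad reporter; compounds added before 500 pg/mL final TGF-beta, 18 h incubation at 37 degrees C, GFP fluorescence quantified per cell by imaging cytometry.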
ATXN2 expr inh = ATXN2 expression inhibition; HEK-293 ATXN2-luciferase reporter, luminescence, 24 h; Potency, µM (titrated, usually from 57 µM), inactives show at the top dose activity change, negative = inhibition, hits mostly inhibitors; hit rate 0.72% among 360,000; further: on the % scale 0 is the no-effect control and ±100 the full control effect; nearly all actives have a fitted effect of over 55% in size
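ATXN2-luciferase reporter cells (luciferase flanked by upstream and downstream ATXN2 gene portions) were treated 24 h at 37 °C with compounds at up to 57 uM. SteadyGlo luminescence gave expression; GF-AFC fluorescence gave viability.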
S2 tox = cell viability loss in ATXN counter-screen | S2 cells (HEK-293 line with an ATXN2-luciferase reporter) viability, CellTiter-Fluor protease fluorescence, 24 h | Potency, µM (top dose mostly 56.7 µM), hits mostly cytotoxic | hit rate 0.49% among 400,000; further: nearly all actives have a fitted effect of over 40% in size
TDP1 cell noCPT = qHTS for Inhibitors of human tyrosyl-DNA phosphodiesterase 1 (TDP1): qHTS in cells in absence of CPT | DT40 Tdp1-/- hTDP1 cells, no CPT, ATP luminescence, 48 h | Potency, µM (titrated, usually from 46.2 µM), without a hit: at the highest dose activity change, negative = growth inhibition, actives largely listed as inhibitors | hit rate 15% among 420,000 | AID 686978, 2013; further: on the % scale 0 is the no-effect control and ±100 the full control effect; nearly all actives have a fitted effect of over 55% in size
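Readout: luminescence from CellTiter-Glo after 30 min in the dark at RT. Cells: DT40 Tdp1-/- with stable hTDP1, 400/well. Exposure: compounds alone, ≥48 hr, 37 °C.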
HepG2 tox-1 = kills HepG2 cells in TGF-b inhibitor counter-screen. Potency, µM (top dose mostly 46.1 µM), without a hit: top-dose activity change, negative = cytotoxicity, hits mostly cytotoxic. hit rate 0.76% among 410,000. HepG2 CAGA-GFP viability, ATP luminescence, 18 h
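HepG2 CAGA-GFP cells (1000/well, DMEM with 1% FBS) received compound, then TGF-beta at 500 pg/mL final, and were incubated 18 hours at 37 degrees C. Viability was read by CellTiter-Glo luminescence. Media-only wells were set as complete cell-killing and DMSO as no toxicity.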
DT40 TDP1 CPT = growth inhibition of DT40 Tdp1-/-;hTDP1 cells with camptothecin (screen for TDP1 inhibitors) | Potency, µM (highest dose often 46.2 µM), for the others: top-dose activity change, negative = growth inhibition, usual class: inhibitors | AID 686979 | hit rate 12% among 420,000 | chicken DT40 Tdp1-/-;hTDP1 cells + 20 nM CPT, ATP luminescence, 48 h; further: on the % scale 0 is the no-effect control and ±100 the full control effect; nearly all actives have a fitted effect of over 55% in size
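Chicken DT40 Tdp1-/- cells complemented with human TDP1, 400 cells/well, exposed to compounds plus 20 nM camptothecin for at least 48 h at 37 C; viability read as ATP content by CellTiter-Glo luminescence.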
TGFb confirm = TGF-b pathway inhibition, cherry-pick retest; shares compounds with TGFb inhibitor; HepG2 CAGA-GFP TGF-b reporter, GFP fluorescence, 18 h; cells stimulated with TGF-beta, 500 pg/mL; Potency, µM (titrated, usually from 46.1 µM), inactives show at the top dose activity, negative = inhibition, most hits filed as inhibitors; hit rate 63% among 1,600; further: on the % scale 0 is the no-effect control and ±100 the full control effect; nearly all actives have a fitted effect of over 65% in size
HepG2 tox-2 = counter-screen for TGF-b inhibitors: cytotoxicity in HepG2 cells; shares compounds with TGFb inhibitor; HepG2 CAGA-GFP viability, ATP luminescence, 18 h; cells stimulated with TGF-beta, 500 pg/mL; Potency, µM (series often up to 46.1 µM), without a hit: top-dose activity, negative = cytotoxicity, most hits filed as inhibitors; hit rate 27% among 1,600; further: on the % scale 0 is the no-effect control and ±100 the full control effect; nearly all actives have a fitted effect of over 70% in size
CCL64 TGFb inh = TGF-b inhibition, CCL64 orthogonal assay | Potency, µM (series often up to 46.1 µM), for the others: top-dose activity, negative = inhibition, hits mostly inhibitors | CCL64 CAGA-GFP reporter, TGF-b stimulated, GFP fluorescence, 18 h | AID 720536 | hit rate 41% among 1,600 | shares compounds with TGFb inhibitor; further: nearly all actives have a fitted effect of over 65% in size
COP TGFb inh = blocks TGF-b signaling in HepG2 COP reporter | HepG2 COP-GFP TGF-b reporter, GFP fluorescence, 18 h; cells stimulated by added recombinant TGF-beta | shares compounds with TGFb inhibitor | hit rate 3% among 1,600 | Potency, µM (doses to about 46.1 µM), without a hit: top-dose activity, negative = inhibition, usual class: inhibitors; further: nearly all actives have a fitted effect of over 70% in size
* = called active by the depositor; i = inactive; ? = inconclusive; nt = no result given; [ ] = dose if it differs, or a comment. An excerpt weighted towards active compounds, which were near 17% of everything screened. The call rests on the fitted dose curve; in most records, active means well fitted curve in the direction sought with a large enough effect; inconclusive means small, poorly fitted or top-dose-only effect, or another doubt; inactive means no such curve, though single readings can be large; an effect the other way counts as inactive or inconclusive. Potency means the concentration at half of the fitted maximal effect.

SMILES | TGFb inhibitor | ATXN2 expr inh | S2 tox | TDP1 cell noCPT | HepG2 tox-1 | DT40 TDP1 CPT | TGFb confirm | HepG2 tox-2 | CCL64 TGFb inh | COP TGFb inh
Cc1noc2ncnc(Oc3cc(Cl)ccc3Cl)c12 | ? | -7%[11.3 µM] | ? | 2% | -27% | -17% | 18µM* | ? | ? | 17%
O=S(=O)(Nc1ccc2nc(-c3ccc(F)cc3)oc2c1)c1ccccc1 | ? | ? | ? | -29% | -104% | ? | nt | nt | nt | nt
c1ccc(Sc2ncnc3ccccc23)cc1 | 10µM* | 27% | i | ? | -36% | ? | 10µM* | ? | ? | 40%
CCN(CC(=O)NC(C)(C)C)C(=O)c1ccccc1SCC(=O)NC1CCCCCCC1 | -23% | -12% | i | ? | -23% | ? | nt | nt | nt | nt
Cn1cc(S(=O)(=O)N2CCCCC2)cc1C(=O)Nc1ccc(OC(F)(F)F)cc1 | -21% | -12% | i | -24% | -11% | -1% | nt | nt | nt | nt
O=C(CSc1nnc(-c2ccc(F)cc2)c2ccccc12)Nc1ccccc1 | 13µM* | 38% | i | ? | -4% | ? | 15µM* | -5% | -10% | -14%
COc1ccccc1-c1nccc(NCc2cnc(C)cn2)n1 | nt | nt | nt | -2% | nt | 3% | nt | nt | nt | nt
COc1cccc(C(=O)Nc2ccc(C(=O)O)cc2)c1 | -3% | -14% | i | ? | -33% | -15% | nt | nt | nt | nt
COc1cccc(Cn2cc(C(=O)c3ccc(Cl)cc3)c(=O)c3ccccc32)c1 | ? | -17% | ? | ? | -25% | ? | nt | nt | nt | nt
FC(F)Oc1ccc(NC(=S)NC23CC4CC(CC(C4)C2)C3)cc1 | 13µM* | -4% | i | ? | -24% | ? | ? | ? | ? | 38%
O=C(CN1CCN(Cc2ccccc2)CC1)Nc1ccc2c(c1)CCC2 | -2% | -1% | nt | ? | -1% | 2% | nt | nt | nt | nt
CCN(CC)CCCNC(=O)c1cn(C)c2ccc(S(=O)(=O)N3CCOCC3)cc2c1=O | 0% | 2% | i | -27% | 22% | 0% | nt | nt | nt | nt
OCC1OC(n2cnc3c(NCc4ccccc4O)ncnc32)C(O)C1O (centres undefined) | 1.8µM* | ? | ? | 1.5µM* | -71% | 1.3µM* | 1.2µM* | 4.1µM* | ? | 45%
CC(=O)Oc1c(I)cc(I)cc1C(=O)Nc1ccc(Cl)cc1 | 5µM* | ? | ? | 21µM* | -36% | ? | 4.6µM* | 8.2µM* | 6.5µM* | 45%
COc1ccc(C(=O)C(CN2CCOCC2)c2ccccc2)cc1F (centres undefined) | 4µM* | ? | ? | 2.6µM* | -104% | 4.1µM* | ? | 15µM* | 7.3µM* | 17%
Cc1ccc(CNC(=O)CN2C(=O)C3CCCCN3c3ccc(C(=O)N4CCCC4)cc32)cc1 (centres undefined) | ? | -3% | ? | -7% | 2% | -7% | nt | nt | nt | nt
O=C(NCCc1cccnc1)c1cc(COc2ccc(F)cc2Cl)on1 | 13µM* | 1% | i | ? | -19% | ? | ? | -23% | ? | 3%
CCOC(=O)C1=CCN(S(=O)(=O)c2ccc(C)cc2)C1c1cccc(Cl)c1 (centres undefined) | 10µM* | ? | i | 23µM* | -32% | ? | 23µM* | -7% | 0% | -8%
Cc1cc(OCc2cn(CC(=O)c3ccc(O)cc3)nn2)ccc1[N+](=O)[O-] | -1% | -32% | i | -24% | -13% | -12% | nt | nt | nt | nt
COc1ccccc1Nc1sc(C(=O)c2ccc(F)cc2)c(N)c1S(=O)(=O)c1ccc(C)cc1 | 8% | 0% | i | nt | -1% | nt | nt | nt | nt | nt
CCCCn1nnnc1C(c1cccc2ccccc12)N1CCN(C/C=C/c2ccccc2)CC1 (centres undefined) | 11µM* | ? | ? | 21µM* | -6% | ? | ? | ? | ? | 56%

Screens: PubChem BioAssay, National Center for Advancing Translational Sciences (NCATS)
